Our source for the Potency values is PubChem BioAssay AID720526 (National Center for Advancing Translational Sciences (NCATS), 2013).

Inconclusive results are not listed. A call without a number means that no potency is given here. Active and inactive are the calls of the source. Calls follow the shape of the dose curve; as a rule, active = well fitted activation curve with a large enough effect; inconclusive = small, poorly fitted or top-dose-only effect; inactive = no such curve, though single readings can be large or run the other way.
Potency is read from the fitted curve at half-maximal effect.

A short description of this assay: qHTS Assay for NPC1 Promoter Activators: Hit Validation Using Renila Luciferase Read-Out for NPC1. The conditions noted are these: Huh7 NPC1 promoter-luciferase reporter, luminescence, 24 h; series mostly up to 76.9 µM. From the text:
Niemann Pick Type C (NPC) is a rare neurodegenerative lipidosis that is characterized by lipid storage in the endosomal/lysosomal system. Treatment modalities for this devastating disease are currently non-existent due to the severe obstacles associated with accessing the central nervous system with proteins or genes. The majority of mutations causing NPC disease are missense mutations that are distributed throughout the length of the NPC1 protein, with the most prevalent being the I1061T allele. Although NPC1 mutant proteins may be functional, they are typically trapped in the ER due to misfolding. […] We have developed and optimized a cell based renilla luciferase reporter assay in 1536 well format for the identification of up-regulators of the mutant Rab9 promoter. This assay presents data on the validation of hits from the primary screen, which used a firefly luciferase read-out. NIH Chemical Genomics Center [NCGC] NIH Molecular Libraries Probe Production centers Network [MLPCN] MLPCN Grant: MH089375 Assay Submitter (PI): Yiannis A. Ioannou
Huh7 cells stably expressing NPC promoter-luciferase will be seeded at 1,500 cells/well in 5 uL in 1,536-well white opaque plates with 23 nL/well of compound in DMSO solution. The assay plates will be incubated at 37 deg C for 24 hours, after which 3 uL/well BriteLite plus luciferase detection reagent mixture (Perkin Elmer) will be added. Luminescence signal will be measured in a ViewLux plate reader (Perkin Elmer) after a 10 minute incubation at the room temperature.
On the technique in general: Quantitative high-throughput screening tests each substance at several concentrations.
Turning to `NC(=O)COC(=O)c1ccc2noc(-c3ccccc3)c2c1`, the Potency result is “inactive”.
In the case of `Cc1cccc(N2CCN(C(=S)c3ccccc3)CC2)c1`, the Potency result is “inactive”.
The result for `O=C(CSc1nnc(-c2csc3c2CCCC3)o1)Nc1ccccc1` reads “inactive”; that for `CC(=O)c1c(C)[nH]c(C(=O)Nc2cccc(S(=O)(=O)N(C)C)c2)c1C`, 23.2 µM (active); that for `Cc1nn(CCCC(=O)NCc2ccc(F)cc2)c(C)c1[N+](=O)[O-]`, “inactive”.
For the compound `CCN(CC(=O)N(CC(C)C)c1c(N)n(CC(C)C)c(=O)[nH]c1=O)Cc1nc2ccccc2c(=O)[nH]1`, the Potency result is “inactive”.
Regarding `CCCc1cc(C(=O)Nc2ccccc2SC)no1`, the Potency entry was “inactive”.
The same measure for `CN(C)C(CNC(=O)CNC(=O)c1ccc2ccccc2c1)c1ccccc1` (stereo not given): “inactive”; for `Cc1ccc(NC(=O)c2c(O)c3ccccc3n(C)c2=O)nc1`: “inactive”; for `CC1CCCN(C(=S)Nc2ccc(Nc3ccccc3)cc2)C1` (stereo not given): “inactive”.
For `O=C(CCCOc1ccc(Cl)cc1)N1CCCCC1`, the Potency entry was “inactive”.
The result for `CC1CCCN(S(=O)(=O)c2ccc(C(=O)Nc3nnc(-c4ccncc4)o3)cc2)C1` (stereo not given) reads “inactive”; that for `COC(=O)c1ccc(NC(=O)c2ccc3nc(C)sc3c2)cc1`, “inactive”.
The result for `O=C(O)C1=CC[C@@H](c2ccc(Cl)cc2)N(S(=O)(=O)c2ccc(Cl)cc2)[C@H]1c1ccccc1` reads 14.6 µM (active); that for `COc1ccc(OC)c(S(=O)(=O)N2CCN3CCCC3C2)c1` (stereo not given), 32.8 µM (active).
The result for `CC(C)(C)NC(=S)NNC(=O)c1ccc2ncccc2c1` reads “inactive”; that for `Cc1nc2sc(C(=O)OC(C)C)c(N)c2c(C)c1C`, “inactive”.
For `CCOC(=O)c1ccc(NC(=O)Oc2cc(C)c(Cl)cc2C(C)C)cc1`, the Potency result was “inactive”.
The result for `COc1ccc(-c2noc(N3CCCC(C(=O)Nc4ccccc4F)C3)n2)cc1` (stereo not given) reads “inactive”; that for `Cc1csc(NC(=O)CSc2nnc(-c3ccncc3)o2)n1`, “inactive”; that for `OCCC1CN(Cc2nc3ccccc3s2)CCN1C1CCCC1` (stereo not given), “inactive”.
As to `O=C(O)CSc1nnc(-c2ccncc2)n1CCc1ccccc1`, the Potency result was “inactive”.
Turning to `Cc1ccc(NC(=O)COC(=O)C2C3CC4OC(=O)C2C4C3)cc1Cl` (stereo not given), the Potency entry was “inactive”.
The same measure for `Cc1ccc(C(=O)NC2CCN(CC(=O)Nc3c(C)cc(C)cc3C)CC2)cc1`: “inactive”; for `COc1ccc(C(=O)OCC(=O)N2CCCC2=O)c(OC)c1`: “inactive”.
In the case of `COCCSc1ncnc2c1oc1nc3c(cc12)COC(C)(C)C3`, the Potency entry is “inactive”.
Consider `O=C(c1cc2cc([N+](=O)[O-])ccc2oc1=O)n1cccn1`, for which the Potency result was “inactive”.
Turning to `O=C(C[N+]1(CC#Cc2ccccc2)CCCCC1)c1ccccc1`, the Potency result was “inactive”.
Consider `CCOC(=O)c1ccc(-c2nnc(-c3ccc(Cl)cc3Cl)o2)cc1`, for which the Potency result was “inactive”.
`COC(=O)c1ccccc1NC(=O)c1cc(-c2cccs2)on1`: the Potency result is “inactive”.
Consider `O=C(CSc1ncccn1)Nc1cccc2ccccc12`, for which the Potency result is “inactive”.
The result for `O=C(N/N=C/c1ccc(-c2ccc(Br)cc2)o1)c1ccc2c(c1)OCO2` reads “inactive”; that for `Cc1ccc(C)c(Nc2cc(C)nc3ncnn23)c1`, “inactive”.
For `COc1ccc(NC(=O)CSc2ccc([N+](=O)[O-])cc2)cc1S(=O)(=O)N1CCOCC1`, the Potency entry was “inactive”.
The same measure for `O=C(Nc1ccc(-c2nc3cccnc3s2)cc1)c1ccc(Cl)nc1`: “inactive”.
Turning to `Cc1ccc2nc(NC(=O)CCn3cccc3)sc2c1`, the Potency entry is “inactive”.
With `Cc1cccc(NC(=O)CSc2nc3ccccc3o2)c1`, the Potency result was “inactive”.
In the case of `C=CCOC(=O)N1CCN(c2cccc(C(F)(F)F)c2)CC1`, the Potency result was “inactive”.
Regarding `COCCNC(=O)CN1C(=O)NC(c2ccccc2)(c2ccccc2)C1=O`, the Potency result is “inactive”.
The result for `COc1ccc(-n2c(N)c(C(=O)NCc3ccco3)sc2=S)cc1` reads “inactive”.
